The supplement of paper PMC6555819

Test system: VDR:RXRa (NR concentration 270 nM, RXRa partner concentration 90 nM)
Experiment: PBM binding z-score (relative to random genomic background probes); higher = stronger binding; sequences stand for … in GC…GCGATTGACAGCGTAGAATGAAGG
Experimental: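 Protein-binding microarray (Agilent 4x180K custom design, double-stranded 60-nt probes: 5' GC cap, 34-nt variable region, 24-nt constant primer region; full probe sequence given). Purified or IVT nuclear receptor:RXRα heterodimers (3:1 NR:RXRα, mostly 270:90 nM) or homodimers were incubated for 1 h in PBS with 2% milk and no ligand, then detected with Alexa488 antibodies. Fluorescence from o1-orientation probes (~5 replicates averaged) was converted to z-scores against 500 random hg19 background probes. Variable regions are seed direct-repeat (DR0–DR5) sites, all their single-nucleotide variants and half-site ablations.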

Row | Sequence | PBM binding z-score
1 | AATACAGGGTAACTAGGCCAGAGTAGGTACGAAT | 0.199
2 | ATATGTAGGTTAGGGTCAGTCAGAAAGTAGGGAA | 2.49
3 | TCTTGTAGGTCAATAGAGGTTAAGAAAGTGCGCT | 4.85
4 | CCTACTGGGCCAAAGAGGTCATTGATGCCGATAA | 5.68
5 | CTATGTAGGTTAAGGGAGTCATTCAGTTTGAAAG | 1.94
6 | CGTACAAGGTCAAAGGTCAGTGAAGAGATGACGG | 6.84
7 | AGAATGAGGTTACCAAAGTTCAGGGAAACGCTTG | 5.53
8 | CCTACTGGGTCACGAAAGGTCATTGATTCAGTGA | 6.48
9 | CCTACTGGGCCAAAAAGTTCATTGATGCCGATAA | 3.68
10 | TCTGCTAGGTCATCGATGGTCAGCTAATCTGCTA | 2.16
11 | CAAACTAGGTCACAGTGGTCAAAGTCCGTGCGTA | 4.36
12 | GCTTACAGGTCAAAGGTTATAGCATGAATAGAAT | 5.51
13 | GATATAGGGTCAGCTAGAGGCCAGAGTATGGAAA | 3.42
14 | TGTATGAGGTTAAAGATCAGGGAACGTGGCGTCG | 2.15
15 | ACTTACGGCTCAACGAGGTTATAGCACGCGTATA | 1.53
16 | CAAACTAGGTCACCGAAAGGTCAAAGTCCGCATG | 6.46
17 | TATACAAGGTCAAAGGCCAGAGTACGAATGTCGA | 4.83
18 | ATCGAAAGGTCCAAGGTGAGTATACCCACCCGAA | 0.423
19 | CCTACTGGTCCAAGGTCATTGATCAGTCAAAGCA | 3.79
20 | GGAACGAGGTCAAAGTTGATAGCATCTGTCGACG | 5.81

Row | Sequence | PBM binding z-score
21 | ATCGAAAGGTCGAAGGTGCGTATACCCACCCGAA | 2.58
22 | CGTCCAAGGTCAAGGTCAATGAAAGAGACTCGAA | 5.07
23 | CAAACTAGGTCAAAAGGTCAAAGTCCGCTTCCCG | 6.32
24 | TAGCCTAGTTCATGCGGGCCAGTATAGTGTCGGC | 1.14
25 | CGTCCAAGGTCATAGGAGGTCAATGAAGACAGAT | 7.01
26 | GATACAGGGTCAGCTACAGGCCAGAGTATGGAAA | 2.55
27 | ATATGTAGGTTACATCCGGGTCATCCAGGCTATG | 4.14
28 | CGAACTAGGTCACCCAGGACAGTGAATACATTGA | 4.43
29 | CGAACTACGTCATCCAGGACAGTGAATACATTGA | 0.17
30 | TCTAGTTGGTCACGGAGGACACACACGACGGGTA | 2.67
31 | TGTCAAAGTTCAAAGGTTACGTAAGTATCCACAC | 6.4
32 | TCTAGTTGGTCACGGAGGTCCCACACGACGGGTA | 1.19
33 | CGAACGAGGTCAAAGGACAGTGAAAGGCGACGTA | 5.02
34 | AGAATGGGGTTATACGTAGATCAGGGAAGAAAGT | 3.03
35 | AGTCAAAGTTGAGGACGAGGTAACGTAAAGCACG | 0.263
36 | CGAACTAGGTCTAAGGACAGTGAAAGGCGACGTA | -0.556
37 | CCTACTGGGCCGTTCAGAGGTCATTGATCATATG | 3.58
38 | CGAACTAGGTCAAGGACAGTAAATCTCCGCACGC | 1.33
39 | CCGAGTTGGTCAAGGTCACACACGCTATAGGTAC | 4.7
40 | CCTTACGGGTTACTCCAGGTTATAGCATCGGAGT | 1.39
